Compounds with a hit are over-represented: about 2.4% of the library has one in this group of screens.
D2 PAM-1 – human D2 receptor positive allosteric modulation; P14416; potentiation, % (no concentration beside the values); DiscoveRx D2 beta-arrestin cells, luminescence, 90 min; 100% = 57 uM dopamine signal; hit rate 0.23% among 360,000; AID 624464; in the data active = potentiation above about 50%
Target sequence (P14416 whole entry, looked up): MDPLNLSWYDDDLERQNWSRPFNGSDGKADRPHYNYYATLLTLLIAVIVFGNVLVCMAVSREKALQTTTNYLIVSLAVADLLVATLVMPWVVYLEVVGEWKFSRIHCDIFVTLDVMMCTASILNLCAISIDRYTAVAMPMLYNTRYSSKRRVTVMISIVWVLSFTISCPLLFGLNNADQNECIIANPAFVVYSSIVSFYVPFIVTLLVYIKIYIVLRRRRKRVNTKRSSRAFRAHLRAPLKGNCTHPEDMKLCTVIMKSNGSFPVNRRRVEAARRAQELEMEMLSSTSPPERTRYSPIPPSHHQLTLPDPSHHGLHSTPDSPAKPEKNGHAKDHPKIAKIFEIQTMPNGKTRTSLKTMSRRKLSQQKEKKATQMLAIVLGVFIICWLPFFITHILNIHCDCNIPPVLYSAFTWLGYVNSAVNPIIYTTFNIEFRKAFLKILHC
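D2 cells co-treated with compound plus 50 nM dopamine (EC20) for 90 min at 37 deg C to detect potentiation. Beta-arrestin recruitment was read as enzyme-fragment luminescence after 1 h at ambient temperature. Full response was set by 57 uM dopamine.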
D2 antagonist – antagonists of human D2 dopamine receptor; AID 485344; P14416; HEK293 TREx D2 cells, calcium flux, dopamine EC80; hit rate 2% among 340,000; inhibition, % at 10 µM; in the data active = inhibition above about 30%; inactive = below that, where a call was filed; also: 0% is about no effect
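Tetracycline-induced HEK293 T-REx cells expressing D2 force-coupled to calcium signalling were dye-loaded, exposed to compound for 180 s, then challenged with an EC80 of dopamine; calcium flux was followed kinetically for a further 180 s.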
D2 ag-1 – activates the human D2 dopamine receptor; P14416; DiscoveRx PathHunter D2 beta-arrestin, luminescence, 90 min; 100% = 57 uM dopamine signal; activation, % (no concentration beside the values); hit rate 0.084% among 360,000; in the data active = activation above about 40%
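DiscoveRx PathHunter D2 beta-arrestin cells (2,100/well) attached overnight, then compound-stimulated 90 min at 37 C in HBSS/10 mM HEPES/0.1% Tween-20 buffer; beta-galactosidase complementation read by luminescence after 1 h at ambient temperature. Dopamine 57 uM final (EC100) as control.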
D2 ag-2 – D2 dopamine receptor (human) agonism; P14416; HEK293 T-REx D2 cells, calcium flux agonist mode; activation, % at 2 µM; hit rate 0.53% among 340,000; AID 485358;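 active = activation over 3 SD above normal in the single-dose calcium agonist read, cut at about 30% in these data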; also: 0% is about no effect
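Calcium-flux readout, 1 cycle/sec over 180 s following compound pin transfer, in inducible HEK293 Trex D2 cells (force-coupled); dopamine controls included. Positive calcium responses during this window marked compounds as potential agonists.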
D2 PAM-2 – D2 dopamine receptor (human) potentiation | HEK293 T-REx D2, calcium flux, EC20 dopamine potentiation | hit rate 0.34% among 340,000 | potentiation, % at 10 µM | AID 485347;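 active = potentiation over 3 SD above the plate norm, cut at about 30% in these data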; also: 0% is about no effect
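Primary screen. Calcium kinetics in induced HEK293 T-REx D2 cells: compound pre-addition 180 s, EC20 dopamine, 180 s more.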
Active calls of the source: *.

`CC(C)(C)OC(=O)NCCCCCNC(=O)c1nc[nH]c1C(=O)NCC(=O)OCc1ccccc1` gave D2 PAM-1 52.0* and D2 ag-1 inconclusive.
For O=[N+]([O-])c1ccc(-c2ccc(C=Nc3cccc4ccccc34)o2)cc1 the results were D2 PAM-1 14.5, D2 antagonist -3.7, D2 ag-1 -0.4, D2 ag-2 -0.6 and D2 PAM-2 3.7.
Screening COc1ccc(CCNc2nc(-c3ccc(OC)c(OC)c3)cc(C(F)(F)F)n2)cc1OC returned D2 ag-2 0.0 and D2 PAM-2 5.7.
CCN(CC)CCNCc1ccc(-c2ccc(Cl)cc2)o1 was read as D2 PAM-1 -29.6, D2 antagonist 33.4*, D2 ag-1 0.7, D2 ag-2 0.5 and D2 PAM-2 -23.7.
Cc1ccc(C)c(NC(=O)CCc2nc3cccnc3n2Cc2cccs2)c1 was read as D2 ag-2 -0.8 and D2 PAM-2 1.5.
For O=C(CCn1c(=O)sc2ccccc21)NCc1cccs1 the results were D2 PAM-1 -14.3, D2 antagonist 32.2*, D2 ag-1 -1.1, D2 ag-2 -0.6 and D2 PAM-2 -5.6.
Screening O=C(c1ccccc1Cl)N1CCN(Cc2ccc3c(c2)OCO3)CC1 returned D2 PAM-1 -2.9, D2 antagonist -5.7, D2 ag-1 -2.8, D2 ag-2 -1.6 and D2 PAM-2 10.5.
Screening CCCCOc1ccc(C(=O)Nc2cccc(-c3nc4cccnc4s3)c2)cc1 returned D2 ag-2 2.1 and D2 PAM-2 5.1.
`CN(C)CCNc1ncnc2c1sc1nc(N3CCCC3)c3c(c12)CC(C)(C)OC3` gave D2 PAM-1 -18.2, D2 antagonist -0.9, D2 ag-1 0.4, D2 ag-2 1.5 and D2 PAM-2 -17.8.
For COc1ccc(S(=O)(=O)c2cn(C)c3cc(N4CCOCC4)c(F)cc3c2=O)cc1 the results were D2 ag-2 0.1 and D2 PAM-2 -1.7.
Screening COc1ccc(OC)c(CNC(=O)C2CCN(c3nc4ccccc4nc3C(F)(F)F)CC2)c1 returned D2 ag-2 -0.8 and D2 PAM-2 1.7.
`Cc1ccc(C(=O)N/C(=C\c2ccc(Cl)cc2)C(=O)NC2CCCCC2)cc1` gave D2 ag-2 -2.1 and D2 PAM-2 -16.6.
For COc1ccc(C(CNC(=O)c2ccc(NS(=O)(=O)c3ccc4c(c3)OCCO4)cc2)N(C)C)cc1 (stereo not given) the results were D2 PAM-1 -40.3, D2 antagonist 31.0*, D2 ag-1 -4.3, D2 ag-2 -0.3 and D2 PAM-2 -13.5.
For Clc1ccc(OCCN2CCCCC2)cc1Cl the results were D2 PAM-1 -31.3, D2 antagonist 102.9*, D2 ag-1 -2.0, D2 ag-2 0.4 and D2 PAM-2 -26.0.
`COc1ccccc1NC(=O)C1CCN(C(=O)c2sc3nc[nH]c(=O)c3c2C)CC1` gave D2 ag-2 1.0 and D2 PAM-2 -23.9.
For O=C(CC(c1ccccc1)c1cc(Br)ccc1O)NCCCN1CCOCC1 (stereo not given) the results were D2 PAM-1 -6.6, D2 antagonist -2.4, D2 ag-1 -5.2, D2 ag-2 -0.1 and D2 PAM-2 -5.5.
Screening CC1CN(CCCCOc2ccc(Cl)c3ccccc23)CC(C)O1 (stereo not given) returned D2 PAM-1 -12.2, D2 antagonist 58.3*, D2 ag-1 -0.1, D2 ag-2 -2.5 and D2 PAM-2 -23.8.
For COc1ccc(C(=O)Nc2ccc(Cl)c(Cl)c2)c(OC)n1 the results were D2 PAM-1 -8.9, D2 antagonist -1.9, D2 ag-1 0.8, D2 ag-2 0.3 and D2 PAM-2 -8.6.
Cc1oc(-c2cccs2)nc1CN1CCC(C(=O)N2CCCC2)CC1 was read as D2 PAM-1 -11.3, D2 antagonist 23.2, D2 ag-1 -3.9, D2 ag-2 -1.8 and D2 PAM-2 -9.5.
For Cc1ccc(-c2c(C(=O)N/N=C/c3ccsc3)nnn2-c2nonc2N)cc1 the results were D2 PAM-1 -0.6, D2 antagonist 34.5*, D2 ag-1 -4.0, D2 ag-2 18.8 and D2 PAM-2 21.2.
COc1cc2nc(Nc3ccc(C)c(C)c3)nc(N)c2cc1OC was read as D2 PAM-1 -12.1, D2 antagonist 30.4*, D2 ag-1 -2.9, D2 ag-2 -1.0 and D2 PAM-2 5.0.
O=C(CCCN1CCC(O)(c2ccc(Br)cc2)CC1)c1ccc(F)cc1 was read as D2 PAM-1 -33.0, D2 antagonist 78.5*, D2 ag-1 -3.9, D2 ag-2 1.0 and D2 PAM-2 -20.4.
For COc1ccc(S(=O)(=O)Nc2ccccc2OC)cc1NC(=O)Cc1cccs1 the results were D2 PAM-1 -18.3, D2 antagonist -24.1, D2 ag-1 0.5, D2 ag-2 -1.2 and D2 PAM-2 12.3.
For CCn1c(SCC(N)=O)nc2ccccc2c1=O the results were D2 PAM-1 -9.7, D2 antagonist 37.2*, D2 ag-1 -0.3, D2 ag-2 0.1 and D2 PAM-2 2.6.
For Cc1ccc(C)c(CNC(=O)c2ccc3c(c2)nc2n3CCCCC2)c1 the results were D2 ag-2 -1.0 and D2 PAM-2 -5.9.
For Cc1c(C)n(C(=O)CN2CCN(c3ccccc3)CC2)c2ccccc12 the results were D2 PAM-1 -8.6, D2 antagonist -6.8, D2 ag-1 -4.5, D2 ag-2 0.7 and D2 PAM-2 18.7.
`COc1ccccc1N1CCN(C(=O)CCc2c[nH]c3ccccc23)CC1` gave D2 PAM-1 -1.5, D2 antagonist 44.5*, D2 ag-1 -5.3, D2 ag-2 -0.1 and D2 PAM-2 5.1.
Screening Cc1cccc(C)c1OCC(=O)N/N=C/c1cc2c(cc1[N+](=O)[O-])OCO2 returned D2 PAM-1 0.8, D2 antagonist 30.0*, D2 ag-1 -0.4, D2 ag-2 -2.6 and D2 PAM-2 -7.5.
CCN(CC(=O)Nc1ccc(NC(C)=O)cc1)C(=O)c1c(C)nn(-c2ccc(F)cc2)c1Cl was read as D2 PAM-1 -0.2 and D2 ag-1 1.9.
Screening COc1ccc(OC)c(-n2nnnc2SCC(=O)Nc2ccccc2OC)c1 returned D2 PAM-1 -1.0, D2 antagonist 31.1*, D2 ag-1 4.0, D2 ag-2 7.6 and D2 PAM-2 14.0.
O=C(c1cc([N+](=O)[O-])ccc1Cl)N1CCN(Cc2ccc3c(c2)OCO3)CC1 was read as D2 PAM-1 0.6, D2 antagonist 44.2*, D2 ag-1 -0.1, D2 ag-2 1.2 and D2 PAM-2 4.7.
